Data as given in PubChem BioAssay (EPA / NIEHS).
Calls of active or inactive are those of the source. How the source made its calls: active means hit-call score of the fitted dose curve at least 0.9, where 1 is the maximum; inactive means score below 0.9.

Read-out: Nuclear factor erythroid 2-related factor 2 (Homo sapiens) (UniProt Q16236)
Experiment: LTEA_HepaRG_NFE2L2: Life Technologies and Expression Analysis (LTEA) Assay for Nuclear factor erythroid 2-related factor 2 (NFE2L2) Transcription Factor using HepaRG (AID 2283527);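 on outcome: TaqMan qRT-PCR transcript level normalised to ACTB GAPDH and POLR2A housekeeping genes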
Conditions: mRNA level, 48 h; actives raise or lower the signal
In short: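 Differentiated human HepaRG cells, serum-free induction medium, exposed 48 h in duplicate to eight half-log concentrations up to 100 uM in 0.5% DMSO. NFE2L2 mRNA by Fluidigm TaqMan qRT-PCR, normalised to ACTB, GAPDH, POLR2A; bidirectional change versus DMSO.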

Sequence of Nuclear factor erythroid 2-related factor 2 (Homo sapiens) (Q16236 whole entry, looked up): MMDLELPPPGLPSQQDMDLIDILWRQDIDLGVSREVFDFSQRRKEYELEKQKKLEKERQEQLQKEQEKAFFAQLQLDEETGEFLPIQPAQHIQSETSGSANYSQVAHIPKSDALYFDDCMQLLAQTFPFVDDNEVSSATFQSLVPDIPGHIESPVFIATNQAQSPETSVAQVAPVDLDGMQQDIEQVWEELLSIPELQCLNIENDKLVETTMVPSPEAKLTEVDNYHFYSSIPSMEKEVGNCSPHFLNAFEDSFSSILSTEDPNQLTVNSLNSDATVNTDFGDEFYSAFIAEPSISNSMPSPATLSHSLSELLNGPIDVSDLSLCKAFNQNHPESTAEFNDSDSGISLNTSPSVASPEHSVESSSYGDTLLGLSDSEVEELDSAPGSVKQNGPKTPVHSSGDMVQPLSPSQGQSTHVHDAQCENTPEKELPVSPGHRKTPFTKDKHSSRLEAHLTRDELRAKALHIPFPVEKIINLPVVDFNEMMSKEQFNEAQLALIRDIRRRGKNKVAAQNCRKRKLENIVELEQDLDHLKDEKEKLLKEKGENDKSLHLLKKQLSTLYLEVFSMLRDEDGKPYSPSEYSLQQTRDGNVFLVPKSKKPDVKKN

Compound	AC50	outcome
Cc1[nH]cnc1C[C@H]1CCc2c(C)c3ccccc3n2C1=O	44.5 µM (active)	
Cc1ccc(N)cc1O		inactive
COc1ccc(/C=C/S(=O)(=O)NC(=O)c2ccc(C)cc2Cl)cc1		inactive
Nc1ccc(Nc2ccccc2)cc1		inactive
CNS(=O)(=O)c1cc(C(=O)N2CCC(CCN3C4CCC3CC(n3c(C)nc5ccccc53)C4)(c3cccc(F)c3)CC2)c(Cl)cc1F (stereo not drawn)		inactive
O=P(OC(CCl)CCl)(OC(CCl)CCl)OC(CCl)CCl	83 µM (active)	
CC(C)c1cccc(C(C)C)c1N1C(=O)c2ccc(O)cc2C1=O		inactive
Oc1ccc2c(c1)-c1ccccc1C2	21.4 µM (active)	
CCOCCO		inactive
C=CCCCCCCCCC(=O)O		inactive
O=C(O)c1cccc(Oc2ccccc2)c1		inactive
CC(C)CC(C)(O)C#CC(C)(O)CC(C)C (stereo not drawn)		inactive
CC1(C)C(=O)N(Br)C(=O)N1Br		inactive
C1=CCCC=CCCC=CCC1		inactive
COc1cccc(-c2ccc(/C=C\CN3CCCCCC3)cc2Cl)c1	65.7 µM (active)	
CC(=O)OCCC(C)C		inactive
O=c1n(CC2CO2)c(=O)n(CC2CO2)c(=O)n1CC1CO1 (stereo not drawn)		inactive
Cc1ccc(O)cc1		inactive
CCN(C(=O)c1cc(C)cc(OC[C@H](C)Nc2ccncc2)c1)C(C)C		inactive
COC(=O)c1c(Cl)c(Cl)c(C(=O)OC)c(Cl)c1Cl		inactive
CC[C@H](C)C(=O)O[C@H]1C[C@@H](C)C=C2C=C[C@H](C)[C@H](CC[C@@H]3C[C@@H](O)CC(=O)O3)[C@H]21		inactive
CC(C)=CCC/C(C)=C/CO		inactive
CCOC(=O)c1ccc(C2CCC(NC[C@H](O)COc3ccc(O)c(NS(C)(=O)=O)c3)CC2)cc1 (stereo partly drawn)		inactive
CCOC(=O)COc1ccc2c(c1)CC(NCC(O)c1cccc(Cl)c1)CC2 (stereo not drawn)		inactive
CC/C(=C\C(=N/O)C(N)=O)C(C)[N+](=O)[O-] (stereo not drawn)		inactive
O=C(O)CCN(C1(C(=O)NO)CCCC1)S(=O)(=O)c1ccc(Oc2ccc(F)cc2)cc1		inactive
O=C1CCC(N2C(=O)c3ccccc3C2=O)C(=O)N1 (stereo not drawn)		inactive
O=C(OC[C@H]1O[C@@H](OC(=O)c2cc(O)c(O)c(OC(=O)c3cc(O)c(O)c(O)c3)c2)[C@H](OC(=O)c2cc(O)c(O)c(OC(=O)c3cc(O)c(O)c(O)c3)c2)[C@@H](OC(=O)c2cc(O)c(O)c(OC(=O)c3cc(O)c(O)c(O)c3)c2)[C@@H]1OC(=O)c1cc(O)c(O)c(OC(=O)c2cc(O)c(O)c(O)c2)c1)c1cc(O)c(O)c(OC(=O)c2cc(O)c(O)c(O)c2)c1	15.2 µM (active)	
CCc1cc(SCc2sc(-c3ccc(C(F)(F)F)cc3)nc2CN2CCN(c3ccc(OC)cc3)CC2)ccc1OCC(=O)O	91.8 µM (active)	

Read-out: succinate dehydrogenase complex iron sulfur subunit B (SDHB), SDHB (gene 6390)
Experiment: LTEA_HepaRG_SDHB: Life Technologies and Expression Analysis (LTEA) Assay for succinate dehydrogenase complex iron sulfur subunit B (SDHB) using HepaRG (AID 2283528)
Conditions: mRNA level, 48 h; actives raise or lower the signal
In short: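 Readout is SDHB transcript level by qRT-PCR, normalised to three housekeeping genes and fitted bidirectionally against 0.5% DMSO vehicle. Human HepaRG cells were treated for 48 h at up to 100 uM.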

Compound	AC50	outcome
Cc1[nH]cnc1C[C@H]1CCc2c(C)c3ccccc3n2C1=O	81.5 µM (active)	
Cc1ccc(N)cc1O		inactive
COc1ccc(/C=C/S(=O)(=O)NC(=O)c2ccc(C)cc2Cl)cc1		inactive
Nc1ccc(Nc2ccccc2)cc1		inactive
CNS(=O)(=O)c1cc(C(=O)N2CCC(CCN3C4CCC3CC(n3c(C)nc5ccccc53)C4)(c3cccc(F)c3)CC2)c(Cl)cc1F (stereo not drawn)	17.3 µM (active)	
O=P(OC(CCl)CCl)(OC(CCl)CCl)OC(CCl)CCl	85 µM (active)	
CC(C)c1cccc(C(C)C)c1N1C(=O)c2ccc(O)cc2C1=O	50 µM (active)	
Oc1ccc2c(c1)-c1ccccc1C2		inactive
CCOCCO		inactive
C=CCCCCCCCCC(=O)O		inactive
O=C(O)c1cccc(Oc2ccccc2)c1		inactive
CC(C)CC(C)(O)C#CC(C)(O)CC(C)C (stereo not drawn)		inactive
CC1(C)C(=O)N(Br)C(=O)N1Br		inactive
C1=CCCC=CCCC=CCC1		inactive
COc1cccc(-c2ccc(/C=C\CN3CCCCCC3)cc2Cl)c1		inactive
CC(=O)OCCC(C)C		inactive
O=c1n(CC2CO2)c(=O)n(CC2CO2)c(=O)n1CC1CO1 (stereo not drawn)		inactive
Cc1ccc(O)cc1		inactive
CCN(C(=O)c1cc(C)cc(OC[C@H](C)Nc2ccncc2)c1)C(C)C		inactive
COC(=O)c1c(Cl)c(Cl)c(C(=O)OC)c(Cl)c1Cl		inactive
CC[C@H](C)C(=O)O[C@H]1C[C@@H](C)C=C2C=C[C@H](C)[C@H](CC[C@@H]3C[C@@H](O)CC(=O)O3)[C@H]21		inactive
CC(C)=CCC/C(C)=C/CO		inactive
CCOC(=O)c1ccc(C2CCC(NC[C@H](O)COc3ccc(O)c(NS(C)(=O)=O)c3)CC2)cc1 (stereo partly drawn)		inactive
CCOC(=O)COc1ccc2c(c1)CC(NCC(O)c1cccc(Cl)c1)CC2 (stereo not drawn)		inactive
CC/C(=C\C(=N/O)C(N)=O)C(C)[N+](=O)[O-] (stereo not drawn)		inactive
O=C(O)CCN(C1(C(=O)NO)CCCC1)S(=O)(=O)c1ccc(Oc2ccc(F)cc2)cc1		inactive
O=C1CCC(N2C(=O)c3ccccc3C2=O)C(=O)N1 (stereo not drawn)		inactive
O=C(OC[C@H]1O[C@@H](OC(=O)c2cc(O)c(O)c(OC(=O)c3cc(O)c(O)c(O)c3)c2)[C@H](OC(=O)c2cc(O)c(O)c(OC(=O)c3cc(O)c(O)c(O)c3)c2)[C@@H](OC(=O)c2cc(O)c(O)c(OC(=O)c3cc(O)c(O)c(O)c3)c2)[C@@H]1OC(=O)c1cc(O)c(O)c(OC(=O)c2cc(O)c(O)c(O)c2)c1)c1cc(O)c(O)c(OC(=O)c2cc(O)c(O)c(O)c2)c1		inactive
CCc1cc(SCc2sc(-c3ccc(C(F)(F)F)cc3)nc2CN2CCN(c3ccc(OC)cc3)CC2)ccc1OCC(=O)O	93.7 µM (active)	
